Laboratory results reported in PubChem BioAssay AID449764 (Southern Research Specialized Biocontainment Screening …, 2010).
Screen size: about 2,300 compounds; about 1,700 (74%) were called active. The set was probably picked from earlier hits. This is one part of the list. Results with a measured potency or affinity are listed apart. A number with no mark means an inactive call. How the calls were made is not given here.

Test: Confirmatory growth inhibition assay, Mycobacterium tuberculosis H37Rv, absence of glycerol (AID 449764);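 further: growth read after 7 days of incubation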
Details: no glycerol; series mostly up to 100 µM; inhibition: at the top concentration

In order of falling “inhibition” value:
1. CCOC(=O)c1ccc(NC(=S)Nc2ccc3[nH]c(=O)[nH]c3c2)cc1  29.6%
2. Cc1c(Cl)c([N+](=O)[O-])nn1Cc1ccc(C(=O)N/N=C\c2cccc(Br)c2)o1  27.6%
3. CSc1ccccc1C(=O)NC1CCSc2ccccc21 (configuration not stated)  20.9%
4. COc1ccc(-c2oc3ncnc(NCCCN4CCOCC4)c3c2-c2ccc(OC)cc2)cc1  13.5%
5. O=C(c1ccco1)N1CCN(C(=O)C2CC(c3ccc(Cl)c(Cl)c3)=NO2)CC1 (configuration not stated)  12.1%
6. CCCCc1cc(=O)oc2cc(O)ccc12  11.3%
7. CC1CN(C(=S)SCC(=O)c2ccc([N+](=O)[O-])cc2)CC(C)O1 (configuration not stated)  11.2%
8. CCc1cc(C(=O)Nc2ccc(C)cc2Br)cs1  8.99%
9. O=C(N/N=C/c1cn(-c2ccccc2)nc1-c1cccs1)c1ccc(Cl)cc1  7.81%
10. Cc1n[nH]c(=S)n1/N=C/c1cccc(OCc2ccccc2)c1  7.56%
11. CCn1c(SCC(=O)N(C)CCC#N)nc2cc(S(=O)(=O)N3CCOCC3)ccc21  6.82%
12. CCCNC(=O)NC(=O)COc1ccc2oc3ccccc3c2c1  6.46%
13. Fc1cccc2sc(Nc3nc4cc5c(cc4s3)OCO5)nc12  5.75%
14. Cc1cccc(COc2ccccc2/C=N/Nc2ccc([N+](=O)[O-])cc2)c1  5.72%
15. O=C(C1CCC1)N1CCN(S(=O)(=O)c2ccc(Br)cc2Cl)CC1  5.08%
16. C/C(=N\N(Cc1ccccc1)c1ccccc1)c1ccncc1  4.7%
17. CCCn1c(O)c(N=NC(=O)c2ccco2)c2ccccc21  4.39%
18. COc1ccc(NC(=O)C2C3C=CC(O3)C2C(=O)NCc2cccnc2)cc1 (configuration not stated)  4.36%
19. CC(=O)c1ccc2c(c1)C1C(Cl)C(Sc3ccccc3[N+](=O)[O-])CC1C(c1ccccc1)N2 (configuration not stated)  3.73%
20. COC(=O)c1ccc(N/N=C/c2cc([N+](=O)[O-])cc(OC)c2O)cc1  3.48%
21. CC1(C)CN(c2ccccc2)N(C(=O)c2ccc(C#N)cc2)C1=O  2.97%
22. C=CCc1cccc(CNc2cnc3ccccc3c2)c1O  2.59%
23. O=C(CSc1nc(Nc2ccccc2)nc(N2CCOCC2)n1)Nc1cc(Cl)ccc1O  2.45%
24. COc1ccc2[nH]c(=O)c(CNc3cccc(C)c3)cc2c1  2.12%
25. O=C(NCc1ccc2c(c1)OCO2)c1c(O)nc2sccn2c1=O  1.96%
26. Cc1cc(/C=C(/C#N)c2cccc(F)c2)c(C)n1-c1cccnc1  1.53%
27. N#C/C(=C1\CCCN1)c1nc(-c2ccccc2)cs1  0.87%
28. O=C(CCN1C(=O)/C(=C/c2ccccc2Cl)SC1=S)N1CCCC1  0.83%
29. COC(=O)c1cccc(C#CC(NP(=O)(c2ccccc2)c2ccccc2)c2ccccc2)c1 (configuration not stated)  0.43%
30. CCc1n[nH]c(=S)n1/N=C/c1ccc(-c2ccc(Br)cc2)o1  0.41%
31. CC1CCC/C(=N\NC(=S)Nc2ccccc2)C1 (configuration not stated)  0.12%
32. COc1cc2cnc(-c3ccccc3)c(-c3ccc(C(F)(F)F)cc3)c2cc1OC  -0.08%
33. CN1C(=O)CC(c2ccccc2)C1=O (configuration not stated)  -0.42%
34. O=C(OCCN1C(=O)c2ccccc2C1=O)c1cc2ccccc2o1  -0.54%
35. Nc1nc(-c2cccc(F)c2)cs1  -0.58%
36. CCOC(=O)c1cn[nH]c1N  -1.01%
37. c1ccc(CCNc2ncnc3c2cnn3-c2ccccc2)cc1  -1.21%
38. Nc1cc(=O)[nH]c(SCc2csc(-c3ccccc3)n2)n1  -1.35%
39. CC(NC(=O)c1ccccc1Br)C1CC2CCC1C2 (configuration not stated)  -1.35%
40. CC(=O)CCSc1ncnc2sc(-c3ccccc3)cc12  -1.41%
41. CC1=CC(=O)NP(=O)(Oc2ccc3ccccc3c2)N1 (configuration not stated)  -1.64%
42. Nc1ccc2oc(-c3cccs3)nc2c1  -1.81%
43. C(=N\N1CCN(C2c3ccccc3-c3ccccc32)CC1)/c1ccccn1  -1.89%
44. CCCCOC(=O)c1ccc(NC(=S)NC(=O)c2c(Br)c(C)nn2C)cc1  -2.35%
45. CCOC(=O)c1cc(-c2cccc([N+](=O)[O-])c2)on1  -2.44%
46. COC(=O)C1=C(C)NC(=O)/C1=C\c1cc(C)n(-c2cccc(C)c2)c1C  -2.49%
47. c1ccc(NNC2=NCCCCC2)cc1  -2.54%
48. O=C(CCSc1ccc(Cl)cc1)NC12CC3CC(CC(C3)C1)C2  -2.68%
49. CCOC(=O)c1ccc(NC(=O)CSc2ccc(-c3cccnc3)nn2)cc1  -3%
50. Cc1ccc(CN2CCN(Cc3ccc(-n4cccn4)cc3C)CC2CCO)cc1 (configuration not stated)  -3.02%
51. N#CC(c1cccc(Cl)c1)c1ccc2c(C(F)(F)F)cc(C(F)(F)F)nc2n1 (configuration not stated)  -3.14%
52. O=C(NNc1ccc([N+](=O)[O-])cc1)c1ccco1  -3.37%
53. Cc1nn(-c2ccccc2)c(Cl)c1/C=N/NC(=O)c1ccc(CNc2ccccc2)o1  -3.39%
54. Clc1ccc(-c2ccc(C=Nc3ccc(N4CCOCC4)cc3)o2)c(Cl)c1  -3.46%
55. COC(=O)C(NC(=O)c1ccc(OC)cc1)(Nc1ncc(S(=O)(=O)c2ccc([N+](=O)[O-])cc2)s1)C(F)(F)F (configuration not stated)  -3.98%
56. COc1ccc(NC(=O)CN(C)C(=O)c2n[nH]c3ccccc23)cc1  -4.02%
57. CNc1cccccc1=S  -4.44%
58. COc1ccc(N=Cc2ccc(CNS(=O)(=O)c3ccc(Cl)cc3)o2)cc1  -4.59%
59. Nc1cnccc1C(=O)O  -4.85%
60. COc1ccc(OC)c(C(=O)NC(CC(N)=O)c2ccc(NCc3ccc(F)c(F)c3)c([N+](=O)[O-])c2)c1 (configuration not stated)  -5.11%
61. Cc1cn(-c2ccc(Br)cc2)[nH]c1=O  -5.24%
62. CCCN(C(=O)CCOc1ccc(C(C)(C)C)cc1)c1c(N)n(Cc2ccccc2)c(=O)[nH]c1=O  -6.04%
63. COc1ccc(S(=O)(=O)N(C)CC(=O)NCCCn2ccnc2)cc1Cl  -6.65%
64. O=C(C[n+]1ccccc1)NNc1ccccc1  -6.73%
65. Nn1c(SCc2ccccc2)nc2ccccc21  -6.86%
66. O=C(c1ccccc1)c1c[nH]c(C(=O)NNc2ccccc2)c1  -7.38%
67. O=c1[nH][nH]cc1C=Nc1ccc(Oc2ccccc2)cc1  -7.44%
68. CCCSC1=C(C#N)C(c2ccc(Cl)cc2Cl)CC(=O)N1 (configuration not stated)  -8.3%
69. CCn1nc(C)c(C(=O)Nc2cc(Oc3cc(C)cc(C)c3)cc([N+](=O)[O-])c2)c1C  -9.17%
70. CCOC(=O)C1CCN(C(=O)c2ccc3c(c2)NC(=O)/C(=C/c2ccccc2)S3)CC1  -14.7%
71. CC(C)Oc1ccc(NC(=O)Oc2ccccc2)cc1  -21.4%
72. O=C(NC1CCCCC1)C1CC(=O)N(c2cccc([N+](=O)[O-])c2)C1 (configuration not stated)  -25.3%
